Measurements: ChEMBL document CHEMBL4513216, “Probing the Open Global Health Chemical Diversity Library for Multistage-Active Starting Points for Next-Generation Antimalarials” (ACS Infect Dis, 2020)
In all, about 69,000 compounds went through this assay and about 8,600 (12%) showed an effect of 50% or more. For the sample, strong results were picked, then their nearest neighbours and some compounds at random.

What follows are compounds tested on Plasmodium berghei (assay: Screen against P. berghei liver stage (PbLuc), transformed with Luciferase, at 10uM). Conditions: tested at 10 uM.
Assay type: functional, HepG2

SMILES | INHIBITION
Cn1cc(N2CC3(CCN(CC4CC4)C3)CC2=O)cn1 (stereo unspecified) | 15.3%
Cc1ccc(CN2Cc3nnn(C)c3C(COCC3CC3)C2)s1 (stereo unspecified) | 71.8%
O=C(c1ccccc1)N1C[C@H]2CC[C@@H](C1)N(C(=O)CN1CCOCC1)C2 | 0.897%
COc1ncccc1C(=O)NC1(c2cccc(F)c2)CCOCC1 | 65.3%
Cc1cc(OCc2cccc(F)c2)ccc1NC(=O)C(C)NC(N)=O (stereo unspecified) | 48.3%
Cc1nc(CN2C[C@@H](CN3CCOCC3)[C@@H](CO)C2)c2ccccn12 | 63.7%
CCOC(=O)Cn1c(=O)[nH]c2cn(-c3ccccc3)c(=O)n21 | 7.3%
Cc1nc(CO[C@@H]2CN(Cc3ccsc3)[C@@H]3COC[C@@H]32)cs1 | 14.1%
CCc1nc(C2CCCN(C(=O)NC3CC3)C2)no1 (stereo unspecified) | -81.1%
COCCCSc1ccc(NC(=O)Nc2cn[nH]c2)cc1 | 41.2%
Cn1cc(-c2cc(C(F)F)n3nc(CCC(=O)O)nc3n2)cn1 | -24.1%
COCC1CC2(CCN(CC3CC3)CC2)CN1c1ncccn1 (stereo unspecified) | 18.2%
Cn1ncc2c(=O)[nH]c(CN3CCCC3CCc3ccccc3)nc21 (stereo unspecified) | 19.6%
CN(Cc1cc[nH]n1)C(=O)c1ccc2c(c1)nc(N1CC[C@H](O)C1)n2C | 22.6%
Cc1cc(C)n(CC2CCCN2C(=O)c2ccc3ccccc3n2)n1 (stereo unspecified) | 21%
Cc1ccc(NC(=O)CNC(C)CN2CCOCC2)c(F)c1 (stereo unspecified) | 41.5%

SMILES | INHIBITION
O=C(CCCOc1ccccc1F)NCCCC(=O)Nc1cn[nH]c1 | 51.7%
Cn1ncc2c(=O)[nH]c(CN3CCCC3c3cccc(F)c3)nc21 (stereo unspecified) | -29.9%
O=C(NCc1ccco1)[C@H]1COC[C@H]2CN(Cc3ccccn3)C[C@H]21 | 15.9%
Cc1cc(OCc2ccc(C(=O)O)s2)ccc1Cl | -61.9%
CCN(C(=O)c1ccc2nnc(C3CCN(C)C3)n2c1)C(C)C (stereo unspecified) | 27.6%
Cc1ccc(CN2CCOC3(COCCN(Cc4ccncc4)C3)C2)o1 (stereo unspecified) | 14%
CCn1c(CC2CCN(C(=O)C3CCOC3)CC2)nn(C)c1=O (stereo unspecified) | 56.1%
COCc1cccc(NC(=O)NCCCN(C)S(C)(=O)=O)c1 | -10.8%
Cc1ccc(CNC(C)c2nnc3n2CCCC3)o1 (stereo unspecified) | -4.48%
COc1cc(C)sc1C(=O)N1CCCCC1c1ccccn1 (stereo unspecified) | 47.7%
CC(C)(C)c1noc(CCC(=O)NCC2CCS(=O)(=O)C2)n1 (stereo unspecified) | 26.4%
Cn1c(C(N)=O)cc2c1CN(C(=O)C1CCCN(C3CCCC3)C1)CC2 (stereo unspecified) | 15.5%
CCc1ccc(S(=O)(=O)N2CCCC(c3ncc[nH]3)C2)s1 (stereo unspecified) | 81.2%
CCS(=O)(=O)N1CCC(NC(=O)c2cc3ccccc3cc2O)CC1 | 80.55%
Cc1nc(N2CCCN(c3ncccn3)CC2)c2cnn(C)c2n1 | -9.29%
